Reference: PubChem BioAssay AID1159580 (chemical genetic matrix, 2015)
In all, about 5,500 compounds went through this assay and about 2,000 (36%) were called active. Not shown: some 18% with an inconclusive outcome. Rule as the data show it: active = normalized growth mostly below about 0.91 (no sharp cut-off); inconclusive = no clear call, values can overlap the other calls; inactive = mostly above about 0.92. Some of the results follow.

Assay: chemical genetic growth profiling, strain panel (AID 1159580);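 also: tested at 20 µM; growth read once vehicle control cultures reached saturation at 30 °C; 1 = growth at the plate median or of vehicle wells; lower values mean less growth of the strain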
Details: S. cerevisiae deletion strains, growth OD
[1] = locus YDL101C, strain DUN1, active compounds read low
[2] = locus YHR030C, strain SLT2, active compounds read low

Measured: normalized growth

Clc1ccc(CSc2nccn2-c2cc(Cl)ccc2Cl)cc1
active: [2] 0.69
inactive: locus YAR019C, strain CDC15, active compounds read low 0.969 | locus YBL105C, strain PKC1, active compounds read low 0.964 | locus YBR135W, strain CKS1, active compounds read low 0.96 | locus YBR136W, strain MEC1, active compounds read low 0.951 | locus YBR160W, strain CDC28, active compounds read low 0.963 | locus YDL017W, strain CDC7, active compounds read low 0.969 | locus YDL028C, strain MPS1, active compounds read low 0.949 | [1] 0.97 | locus YDL108W, strain KIN28, active compounds read low 0.937 | locus YDL132W, strain cdc53, active compounds read low 0.978 | locus YDL214C, strain PRR2, active compounds read low 0.888 | locus YDR052C, strain DBF4, active compounds read low 0.962 | locus YDR054C, strain cdc34, active compounds read low 0.946 | locus YDR226W, strain ADK1, active compounds read low 0.954 | locus YDR477W, strain SNF1, active compounds read low 0.888 | locus YER123W, strain YCK3, active compounds read low 0.784 | locus YER133W, strain GLC7, active compounds read low 0.884 | locus YFL009W, strain cdc4, active compounds read low 0.951 | locus YFL029C, strain CAK1, active compounds read low 0.965 | locus YFR003C, strain YPI1, active compounds read low 0.958 | locus YFR019W, strain FAB1, active compounds read low 0.909 | locus YFR028C, strain CDC14, active compounds read low 0.961 | locus YGR040W, strain KSS1, active compounds read low 0.872 | locus YGR052W, strain FMP48, active compounds read low 0.946 | locus YGR092W, strain DBF2, active compounds read low 0.801 | locus YHR079C, strain IRE1, active compounds read low 0.88 | locus YHR082C, strain KSP1, active compounds read low 0.951 | locus YHR205W, strain SCH9, active compounds read low 0.893 | locus YIL147C, strain SLN1, active compounds read low 0.953 | locus YJL095W, strain BCK1, active compounds read low 0.886 | locus YJL128C, strain PBS2, active compounds read low 0.987 | locus YJL157C, strain FAR1, active compounds read low 0.867 | locus YJR016C, strain ILV3, active compounds read low 0.963 | locus YJR066W, strain TOR1 (second series), active compounds read low 0.829 | locus YJR066W, strain TOR1, active compounds read low 0.948 | locus YKL048C, strain ELM1, active compounds read low 0.927 | locus YKL067W, strain YNK1, active compounds read low 0.894 | locus YKL101W, strain HSL1, active compounds read low 0.887 | locus YKL193C, strain SDS22, active compounds read low 0.961 | locus YKL203C, strain TOR2, active compounds read low 0.915 | locus YLR113W, strain HOG1, active compounds read low 0.884 | locus YLR133W, strain CKI1, active compounds read low 0.886 | locus YLR403W, strain SFP1, active compounds read low 0.832 | locus YML070W, strain DAK1, active compounds read low 0.872 | locus YMR001C, strain CDC5, active compounds read low 0.964 | locus YMR205C, strain PFK2 (second series), active compounds read low 0.879 | locus YMR277W, strain FCP1, active compounds read low 0.958 | locus YNL006W, strain LST8, active compounds read low 0.961 | locus YNL020C, strain ARK1, active compounds read low 0.859 | locus YNL161W, strain CBK1, active compounds read low 0.964 | locus YNL183C, strain NPR1, active compounds read low 0.909 | locus YNL207W, strain RIO2, active compounds read low 0.965 | locus YNL222W, strain SSU72, active compounds read low 0.961 | locus YNL307C, strain MCK1 (second series), active compounds read low 0.879 | locus YOL078W, strain AVO1, active compounds read low 0.962 | locus YOL136C, strain PFK27, active compounds read low 0.872 | locus YOR061W, strain CKA2, active compounds read low 0.817 | locus YOR119C, strain RIO1, active compounds read low 0.856 | locus YOR231W, strain MKK1, active compounds read low 0.868 | locus YOR329C, strain SCD5, active compounds read low 0.967 | locus YPL031C, strain PHO85, active compounds read low 0.866 | locus YPL153C, strain RAD53, active compounds read low 0.847 | locus YPL204W, strain HRR25, active compounds read low 0.86 | locus YPL209C, strain IPL1, active compounds read low 0.96 | locus YPL256C, strain CLN2, active compounds read low 0.977 | locus YPR025C, strain CCL1, active compounds read low 0.964 | locus YPR106W, strain ISR1, active compounds read low 0.978 | locus YPR111W, strain DBF20, active compounds read low 0.976 | strain NNK1, active compounds read low 0.974 | strain TSCII, active compounds read low 0.962

Nc1ncnc(SCc2ccc(Cl)cc2)n1
inactive: locus YAL013W, strain DEP1, active compounds read low 0.984 | locus YBR229C, strain ROT2, active compounds read low 1.01 | locus YCL061C, strain MRC1, active compounds read low 1.02 | [1] 0.988 | locus YDR150W, strain NUM1, active compounds read low 1.04 | locus YEL061C, strain CIN8, active compounds read low 0.968 | locus YGR078C, strain PAC10, active compounds read low 1 | [2] 1.08 | locus YHR087W, strain rtc3, active compounds read low 1 | locus YJR043C, strain POL32, active compounds read low 0.999 | locus YJR075W, strain HOC1, active compounds read low 1.01 | locus YLR039C, strain RIC1, active compounds read low 0.835 | locus YLR058C, strain SHM2 (second series), active compounds read low 0.999 | locus YLR085C, strain ARP6, active compounds read low 0.994 | locus YLR262C, strain YPT6, active compounds read low 0.988 | locus YML094W, strain GIM5, active compounds read low 0.992 | locus YMR219W, strain ESC1, active compounds read low 0.996 | locus YMR263W, strain SAP30, active compounds read low 0.989 | locus YMR307W, strain GAS1, active compounds read low 0.995 | locus YNL153C, strain GIM3, active compounds read low 1.01 | locus YNL298W, strain CLA4 (second series), active compounds read low 0.98 | locus YNL322C, strain KRE1, active compounds read low 0.987 | locus YNR030W, strain Alg12, active compounds read low 1.02 | locus YPL055C, strain LGE1, active compounds read low 1.01 | locus YPL241C, strain CIN2, active compounds read low 0.993 | locus YPR135W, strain CTF4, active compounds read low 1.14
